# Test results taken from PubChem BioAssay AID2551 (National Center for Advancing Translational Sciences (NCATS), 2010).
# Among all 310,000 compounds or so, about 17,000 (5.5%) were called active. A call without a number means that no potency is given here. Another 11% or so got no clear call; they are omitted. For the sample, actives were picked, then their nearest neighbours and some compounds at random. A number with no mark means an inactive call. Calls come from the whole dose curve; as a rule, active = well fitted inhibition curve with a large enough effect; inconclusive = small, poorly fitted or top-dose-only effect, or effect the other way; inactive = no such curve, though single readings can be large or run the other way.
# Target: Nuclear receptor ROR-gamma (Mus musculus) (UniProt P51450)
# Experiment: qHTS for inhibitors of ROR gamma transcriptional activity; note: nearly all actives have a fitted effect of over 60% in size
# Details: Drosophila S2 Gal4-RORgamma UAS-luciferase reporter, 20 h; series mostly up to 53.6 µM
# Outline: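 ROR gamma transcriptional activity was tracked as Gal4-UAS luciferase output in stably transfected Drosophila Schneider cells, with compound added 1 hr before 700 uM copper sulfate induction and a 20 hr ambient-temperature incubation.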
# Potency is the fitted concentration of half-maximal effect.
# Chain of Nuclear receptor ROR-gamma (Mus musculus) (P51450 whole entry, looked up): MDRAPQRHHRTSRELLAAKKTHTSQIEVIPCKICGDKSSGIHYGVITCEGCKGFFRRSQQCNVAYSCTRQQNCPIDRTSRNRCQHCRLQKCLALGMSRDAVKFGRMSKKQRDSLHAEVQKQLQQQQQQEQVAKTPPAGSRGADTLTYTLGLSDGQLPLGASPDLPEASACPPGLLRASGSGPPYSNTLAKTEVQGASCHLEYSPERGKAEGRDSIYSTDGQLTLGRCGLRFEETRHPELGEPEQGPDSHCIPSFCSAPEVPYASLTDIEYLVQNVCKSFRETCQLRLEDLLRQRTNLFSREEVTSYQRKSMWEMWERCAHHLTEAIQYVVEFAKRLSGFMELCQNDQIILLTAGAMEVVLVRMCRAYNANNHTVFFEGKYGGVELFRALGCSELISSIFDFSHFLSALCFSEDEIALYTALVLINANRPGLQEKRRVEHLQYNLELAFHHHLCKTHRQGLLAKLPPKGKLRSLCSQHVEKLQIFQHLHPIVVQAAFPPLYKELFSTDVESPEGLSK
SMILES,Potency,"activity change, negative = inhibition"
COCCn1c(-c2ccc(OC)c(OC)c2)nc2ccccc21,inactive,
COc1ccc(CC(=O)N/N=C(\C)c2ccccn2)cc1,7.08 µM (active),
O=S(=O)(c1cccc(Cn2nnc(-c3ccc(F)cc3)n2)c1)N1CCOCC1,inactive,
Cc1ccc(NC(=S)NC(=O)c2ccc(-c3ccccc3)cc2)c(C)c1,4.47 µM (active),
CC(NC(=O)C1CCCN(S(=O)(=O)c2ccc(-n3cnnn3)cc2)C1)c1ccc(F)cc1 (stereo unspecified),inactive,
Cc1ccc(C)c2[nH]c(=O)c(CCNC(=O)c3cccs3)cc12,inactive,
CC(=O)N1N=C(c2ccncc2)OC1(Cc1ccccc1)Cc1ccccc1,inactive,
Cc1ccc(-n2nc3c(c2NC(=O)c2ccc4c(c2)OCO4)CSC3)c(C)c1,inactive,
CCCn1cc(S(=O)(=O)c2ccc(C)cc2)c(=O)c2cc(OCC)ccc21,inactive,
CCOC(=O)NN1C(=O)c2ccccc2NC1c1ccccc1O (stereo unspecified),11.2 µM (active),
C/C(=N\O)C1(C)N(O)C(C)(C)C(c2ccc(Br)cc2)=[N+]1[O-] (stereo unspecified),inactive,
COc1ccc(NC(=O)c2cc(-c3cc(OC)c(OC)c(OC)c3)nc3ccccc23)c(OC)c1,inactive,
CC(C)CNC(=O)C(=O)NCC(c1ccc2c(c1)OCO2)N1CCOCC1 (stereo unspecified),inactive,
O=C(NCc1cccc(C(F)(F)F)c1)c1cccc(S(=O)(=O)N2CCN(Cc3ccccc3)CC2)c1,inactive,
CCNC(=S)Nc1ccc(OC(F)(F)F)cc1,8.91 µM (active),
CN(C)c1nc(NN)nc(Nc2ccc(F)cc2)n1,7.94 µM (active),
O=C(Nc1ccccc1Cl)Nc1cccc2cccnc12,inactive,
O=C(Nc1cccc(Cl)c1N1CCOCC1)c1cccnc1,inactive,
Cc1ccc(C(=O)N2CCC(n3nccc3NC(=O)Nc3cccc(F)c3)CC2)cn1,inactive,
CC(=O)NC(=S)Nc1ccc(NC(=O)c2cccnc2)cc1,inactive,
O=C(N[C@@H](Cc1ccccc1)C(=O)OCc1ccccc1)c1nc[nH]c1C(=O)N[C@@H](Cc1ccccc1)C(=O)OCc1ccccc1,10 µM (active),
C/C(=N\Nc1ccc(S(N)(=O)=O)cc1[N+](=O)[O-])c1cccs1,inactive,

SMILES,Potency,"activity change, negative = inhibition"
O=C(NC12CC3CC(CC(C3)C1)C2)N1CCCC(CO)C1 (stereo unspecified),inactive,
O=C(O)CC(c1ccccc1F)N1Cc2ccccc2C1=O (stereo unspecified),inactive,
Cc1nnc(NC(=O)/C=C/c2ccco2)s1,inactive,
Cc1cc2ccccn2c1C(=O)c1cccc(F)c1,inactive,
CC(C)Oc1ccc(CCc2nnc(SCC(=O)O)n2-c2ccccc2)cc1,inactive,
CC(=O)c1ccc(OC(=O)N2CCOCC2)cc1,,-0.265% [at 1.91 µM]
COC(=O)c1cc(OCC(=O)NC2CCCc3ccccc32)cc(C(=O)OC)c1 (stereo unspecified),inactive,
CCOC(=O)CNC(=O)/C(=C\c1ccc(F)cc1)NC(=O)c1ccccc1,inactive,
O=C1N/C(=C/c2cccn2-c2ccccc2)C(=O)N1c1cccc(Cl)c1,inactive,
Cc1ccc(/C=C/C(=O)Nc2ccc([N+](=O)[O-])c(NC(=O)/C=C/c3ccc(C)o3)c2)o1,inactive,
Cc1ccc(NC(=S)Nc2ncccc2C)c(C)c1,4.47 µM (active),
CSc1ncc(C(=O)Nc2ccc(C)cc2C)c(C)n1,inactive,
Cc1cc(NC(=O)CCN2CCN(Cc3ccccc3)CC2)ccc1Br,inactive,
Cc1ccc(C(=O)Cn2cccn2)cc1,inactive,
COc1cccc(/C=C/c2ccc3ccccc3n2)c1OC(C)=O,2 µM (active),
Cc1cccc(CN2CCC(n3nccc3NC(=O)c3ccccc3C)CC2)n1,inactive,
COc1ccc(S(=O)(=O)N2CCN(C)CC2)c(C)c1,,16.1% [at 1.91 µM]
O=C(CSc1nc2ccccc2o1)N/N=C/c1ccccc1C(=O)O,inactive,
Cc1ccc(/C=N/NC(=O)C2=NNC(c3ccccc3)(c3ccccc3)C2)c(O)c1,1.26 µM (active),
Cc1ccnc2nc(C(=O)Nc3nnc(-c4ccccc4)o3)nn12,11.2 µM (active),
Cc1ccc(-n2c(SCC(=O)NCCC3=CCCCC3)nc3n[nH]c(C)c3c2=N)cc1Cl,inactive,
Cc1ccc(/C=N/NC(=O)c2cc3ccccc3cc2O)o1,1.41 µM (active),

SMILES,Potency,"activity change, negative = inhibition"
CCOC(=O)c1cc2ccccc2n1CC(=O)c1ccccc1,inactive,
COC(=O)c1sccc1N/N=C(\C)c1ccc(F)c(Cl)c1,inactive,
COC(=O)Cc1ccc(OCC(=O)Nc2ccc(OC(F)(F)F)cc2)cc1,inactive,
O=C(NCCc1ccccc1)c1ccc(OCCOc2ccccc2)cc1,inactive,
COc1ccc(N(C(=O)c2snc(C(N)=O)c2N)C(C(=O)NC2CCCC2)c2ccco2)cc1OC (stereo unspecified),inactive,
CCc1nnc(NC(=O)C2CCCN2S(=O)(=O)c2ccccc2)s1 (stereo unspecified),inactive,
CC1(C)C(C=C(Cl)Cl)C1C(=O)NC(O)C(=O)c1ccccc1 (stereo unspecified),inactive,
Cc1nc(-c2ccc(Cl)cc2)sc1C(=O)CBr,5.01 µM (active),
O=C(NCc1cccc(Cl)c1)C1CCC(=O)N(C2CC2)C1 (stereo unspecified),inactive,
Cc1cc(C)c2nc(NC(=O)c3ccc4c(c3)OCO4)sc2c1,0.251 µM (active),
CCCCCC(=O)Nc1ccc(C(=O)N/N=C/c2ccc([N+](=O)[O-])cc2)cc1,inactive,
CCc1ccc(N(CC(=O)NCc2cccnc2)S(=O)(=O)c2ccccc2)cc1,14.1 µM (active),
COc1ccc(CCNC(=O)CCc2cn(C)c3ccccc23)c(OC)c1,inactive,
COc1cccc(N(CC(=O)NC2CCCCCC2)S(=O)(=O)c2ccccc2)c1,inactive,
CSc1ccc(CCNC(=O)CS(=O)(=O)Cc2nc(-c3ccccc3F)oc2C)cc1,inactive,
CCOc1ccccc1NC(=O)NC1CCCCCCC1,inactive,
COc1cccc(-c2noc(C3CCCN(C(=O)c4ccc(F)cc4)C3)n2)c1 (stereo unspecified),,-2.97% [at 1.91 µM]
Cc1ccc(OCc2cc(C(=O)N(C)CCc3ccccc3)no2)cc1C,inactive,
CC1CC(C)CN(S(=O)(=O)c2cccc3nonc23)C1 (stereo unspecified),inactive,
Cn1nccc1C(=O)NC1CCCc2c1cnn2-c1ccc(F)cc1F (stereo unspecified),inactive,
COC(=O)c1cccc(C(=O)N2CCC(CCC(=O)NCc3ccc(F)cc3)CC2)c1,inactive,
CCCc1cc(-c2n[nH]c(=S)n2Cc2ccccc2)cs1,4.47 µM (active),

SMILES,Potency,"activity change, negative = inhibition"
Cc1cccc(C)c1NC(=O)CSc1nnc(-c2ccccc2)n1Cc1ccc2c(c1)OCO2,inactive,
COc1cc(/C=N/NC(=O)Cc2ccccc2)cc(OC)c1OC,inactive,
CCn1c(SCC(=O)NC2=NCCS2)nnc1C(C)NC(=O)c1ccccc1F (stereo unspecified),inactive,
Cc1cc(C)nc(NNC2=CC(=O)CC(C)(C)C2)n1,17.8 µM (active),
Cc1cccc(NC(=O)C2CCN(C(=O)NC3CCCCC3)CC2)c1,inactive,
C/C(=N\NS(=O)(=O)c1ccc(Br)cc1)c1cccs1,inactive,
CC1CC(C)CN(CCCNC(=O)c2csc3c2CCCCC3)C1 (stereo unspecified),inactive,
CC(OC(=O)c1ccc2ccccc2n1)C(=O)c1ccccc1 (stereo unspecified),inactive,
C/C(=N\NC(=O)CNc1cccc2ccccc12)c1ccc(Br)s1,inactive,
CC1=NN(/C(=N\c2nnc(C)s2)Nc2ccccc2)[C@H](c2ccc(C)cc2)S1,8.91 µM (active),
CCCCCCn1cc(C(=O)O)c(=O)c2cc(F)c(N3CCCCC3)cc21,inactive,
CCCS(=O)(=O)Nc1ccc(-c2cn3c(n2)SCC3)cc1,inactive,
CCN1CCN(C2CCCCC2NS(=O)(=O)c2ccc(Cl)cc2)CC1 (stereo unspecified),inactive,
Cc1ccc(C)c(N2CCN(C(=O)CCCCCn3c(=S)[nH]c4ccc(N5CCOCC5)cc4c3=O)CC2)c1,10 µM (active),
CN(C)CCN(Cc1ccccc1)S(=O)(=O)c1csc(C(N)=O)c1,inactive,
O=C(COc1ccc(S(=O)(=O)Nc2cccc(C(F)(F)F)c2)cc1)N1CCOCC1,inactive,
COc1ccc(CNC(=O)C2CCN(S(=O)(=O)c3ccc(SC)cc3)CC2)cc1,inactive,
O=C(O)C1CCCN1C1=NS(=O)(=O)c2ccccc21 (stereo unspecified),inactive,
Clc1ccc(CN2CCN(/N=C/c3cccnc3)CC2)cc1,inactive,
CSc1ncccc1C(=O)Nc1ccc(C)cn1,inactive,
COc1ccc(S(=O)(=O)N2CCC(C(=O)N3CCCC3)CC2)cc1C,inactive,
CC(=O)NCCC(=O)Nc1cc(S(=O)(=O)N2CCCCC2)ccc1Oc1cccc(C)c1,inactive,

SMILES,Potency,"activity change, negative = inhibition"
Cc1ccccc1NC(=S)NC(=O)Cc1ccc(Cl)cc1,7.94 µM (active),
Cc1nc(-c2ccccc2)sc1-c1nnc(C2CC2)o1,inactive,
CCOC(=O)c1c(-c2ccccc2)csc1NC(=S)NC(=O)c1ccccc1,2.82 µM (active),
CCN1CCCC1CNC(=O)c1cc2cc(OC)c(OC)cc2[nH]1 (stereo unspecified),inactive,
CC(=O)Nc1cccc(NC(=O)c2c(-c3ccccc3)noc2C)c1,inactive,
O=C(c1cnc(Cl)c(Cl)c1)N1CCN(S(=O)(=O)c2ccc(F)cc2)CC1,inactive,
Cc1cc(=O)oc2cc(OCC(=O)N3CCN(c4ccc(F)cc4)CC3)c(Cl)cc12,inactive,
CC(=O)NC(=O)c1ccccc1O,inactive,
O=C(Nc1nnc(-c2ccc(Cl)cc2)o1)c1ccccc1Br,2.51 µM (active),
CCCCN(C)CCCNC(=O)c1cc(-c2cccs2)nc2ccccc12,inactive,
CCOC(=O)c1cc2c(nc1NC(=S)Nc1ccccc1)CC(C)(CC)OC2 (stereo unspecified),3.55 µM (active),
O=C(Nc1ccc([N+](=O)[O-])cc1)OCCc1ccccn1,inactive,
CC(C)c1ccc(N2CCN(C(=O)c3ccccc3NC(=O)/C=C(\C(=O)O)c3ccccc3)CC2)cc1,3.16 µM (active),
CCOc1ccc2c(c1)c(=O)c(S(=O)(=O)c1ccc(C)cc1)cn2CC,inactive,
Cc1ccc(CN(CC(=O)NC2CCCCC2)C(=O)c2csnn2)cc1,inactive,
CN(C(=O)COc1ccccc1)c1nnc(-c2ccncc2)s1,inactive,
CCOC(=O)CSc1nc2ccc(C)cc2n2cnnc12,inactive,
COc1ccc(C(=O)NC2CCN(C(=S)NCCc3ccccc3)CC2)cc1,inactive,
